Reference: the supplement of paper PMC3484114
± gives the standard deviation.

Test system: OVCAR-3-derived ovarian cancer stem-like cells (spheroids)
Assay: cell growth relative to untreated control; higher = more growth (less inhibition)
Conditions: 2.29 µM; 96 h
In short: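 Stem-like cells derived from OVCAR-3 spheroids were dissociated with trypsin and seeded at 50,000 cells/mL in stem cell medium in ultra-low attachment 96-well plates, then preincubated for 24 h. Each compound was added at 2.29 uM to 4 replicate wells and left for 96 h at 37°C, 5% CO2. Viability came from TOX8 resazurin fluorescence (ex 560/em 590 nm) read after 4 h. Percent growth was expressed relative to untreated wells, after blank subtraction and removal of outliers by the Grubbs test.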

Row | SMILES | cell growth [%]
1 | O=[N+]([O-])c1cc(-c2nc(=S)[nH][nH]2)ccc1O | 98.5 ± 14
2 | C/C(=N\Nc1nc2ccccc2s1)c1ccncn1 | 30.8 ± 7.4
3 | COc1cc(C[C@H]2c3cc(OC)c(OC)cc3CCN2C)c(Oc2cc3c(cc2OC)-c2c(OC)c(OC)cc4c2[C@H](C3)N(C)CC4)cc1OC | 77.8 ± 11
4 | COc1nc(N)nc2nc[nH]c12 | 91.9 ± 17
5 | O=C(ON=C1c2ccccc2C(Br)C(Br)c2ccccc21)c1ccccc1 (configuration not stated) | 107 ± 22
6 | CC(C)(C)[Si](C)(C)OCC1CCC(n2cnc3c(N)ncnc32)O1 (configuration not stated) | 111 ± 23
7 | COC1CC(C)C(OC)c2cc(O)cc(c2O)NC(=O)/C(C)=C/C=C\C(C)C(OC(N)=O)/C(C)=C/C(C)C1OC (configuration not stated) | 29 ± 4.8
8 | CC1=CC(=C(c2ccc(N)cc2)c2ccc(N)cc2)C=CC1=N | 50.4 ± 6.5
9 | O=[N+]([O-])c1cccc2c(N=Nc3ccc4ccccc4c3O)c(O)cc(S(=O)(=O)O)c12 | 74.2 ± 40
10 | CN(CO)c1nc(N(C)CO)nc(N(C)CO)n1 | 83.5 ± 18
11 | N#CC1=C(N)Oc2c(ccc3cccnc23)C1c1ccccc1 (configuration not stated) | 57.8 ± 17
12 | CC1=C(O)c2ccccc2C(=O)C1=O | 91.9 ± 56
13 | N#CCCN(CCC#N)c1ccc(C=Nc2ccc(F)cc2)cc1 | 101 ± 28
14 | Cc1cc2c(c3oc(C4(C)OC4C4OC4C)cc(=O)c13)C(=O)c1c(O)c(C3CC(C)(N(C)C)C(O)C(C)O3)cc(C3CC(N(C)C)C(O)C(C)O3)c1C2=O (configuration not stated) | 47.6 ± 40
15 | C=C1CC(Cn2cc(Br)c(=O)[nH]c2=O)(c2ccc(-c3ccccc3)cc2)OC1=O (configuration not stated) | 57.1 ± 20
16 | C1CN(c2nnc(N3CCC3)nn2)C1 | 104 ± 18
17 | NC(=Nc1nc(-c2ccccn2)cc2ccccc12)c1ccccn1 | 9.1 ± 2.3
